PLK1 PBD block: qHTS for Inhibitors of PLK1-PDB (polo-like kinase 1 - polo-box domain): Primary Screen; Potency, µM, for the others: max response, negative = inhibition, actives largely listed as inhibitors; Plk1 PBD binding of FITC phosphopeptide, fluorescence polarization; AID 720504, 2013; hit rate 2.8% among 360,000; also: potency is read from the fitted curve at half-maximal effect; series mostly up to about 57 µM; nearly all actives have a fitted effect of over 65% in size
Mm-Cpn inhibitor: Inhibitors of TCP-1 ring complex (TRiC) of Methanococcus maripaludis (MmCpn): qHTS | purified Mm-Cpn ATPase, ADP Transcreener TR-FRET | Potency, µM (doses to about 76.9 µM), inactives show at the top dose activity, negative = inhibition, usual class: inhibitors | hit rate 0.031% among 330,000 | AID 504842, 2011; also: potency is read from the fitted curve at half-maximal effect; nearly all actives have a fitted effect of over 80% in size
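Compound-treated chaperonin, 25 nM final, turns over 10 uM ATP at 37°C for 30 min following a 10 min preincubation; ADP generated competes with ADP-d2 for Eu-cryptate antibody, lowering FRET.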
CCT modulator: High-Throughput Screening for Modulators of Cytosolic Chaperonin Activity; purified chaperonin ATPase assay, HTRF ADP detection, 30 min; activity change, % (concentration not given with the values), hits read low; hit rate 0.3% among 360,000; AID 651819, 2012; in the data active = activity change below about -30%
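ATPase activity: ADP formed was measured by HTRF Transcreener (665/615 nm ratio) after 30 min at 37 deg C with 10 uM ATP. Compounds screened at one 76 uM concentration against 40 or 20 nM TRiC in Tris pH 7.4/KCl/MgCl2/DTT buffer.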
VDR inhibitor: Inhibitors of the vitamin D receptor (VDR): qHTS. AID 504847, 2011. hit rate 0.93% among 400,000. VDR-SRC2-3 peptide fluorescence polarization, 2 h. Vitamin D3 receptor (Homo sapiens), P11473. Potency, µM, for inactives: max response, negative = inhibition, actives largely listed as inhibitors; also: potency is read from the fitted curve at half-maximal effect
Target sequence (P11473 whole entry, looked up): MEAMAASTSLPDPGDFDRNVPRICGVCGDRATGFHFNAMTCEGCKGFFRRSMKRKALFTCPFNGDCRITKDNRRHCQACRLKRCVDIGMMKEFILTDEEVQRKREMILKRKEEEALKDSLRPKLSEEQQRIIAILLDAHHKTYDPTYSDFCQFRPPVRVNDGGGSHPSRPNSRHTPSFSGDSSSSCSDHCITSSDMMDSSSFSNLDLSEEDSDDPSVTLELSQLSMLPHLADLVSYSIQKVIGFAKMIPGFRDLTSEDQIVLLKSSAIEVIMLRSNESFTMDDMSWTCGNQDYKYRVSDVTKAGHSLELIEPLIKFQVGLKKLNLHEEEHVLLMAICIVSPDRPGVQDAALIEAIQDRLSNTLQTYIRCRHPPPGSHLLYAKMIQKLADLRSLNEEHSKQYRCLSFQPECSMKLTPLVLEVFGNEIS
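Two reagent solutions held at 4 deg C in the dark were dispensed, compounds pinned at 23 nl, and the mixture incubated 2 h at room temperature. Read-out: fluorescence polarization of VDR–SRC2-3 peptide binding.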
G9a inh: qHTS Assay for Inhibitors of Histone Lysine Methyltransferase G9a. Histone-lysine N-methyltransferase EHMT2 (Homo sapiens), Q96KQ7. G9a H3K9 monomethylation, AlphaScreen, 2 h. Potency, µM (doses to about 102 µM), without a hit: top-dose activity, negative = inhibition, most hits filed as inhibitors. hit rate 8.8% among 350,000. AID 504332, 2011; also: potency is read from the fitted curve at half-maximal effect; nearly all actives have a fitted effect of over 75% in size
Target sequence (Q96KQ7 913-1193 limits assumed): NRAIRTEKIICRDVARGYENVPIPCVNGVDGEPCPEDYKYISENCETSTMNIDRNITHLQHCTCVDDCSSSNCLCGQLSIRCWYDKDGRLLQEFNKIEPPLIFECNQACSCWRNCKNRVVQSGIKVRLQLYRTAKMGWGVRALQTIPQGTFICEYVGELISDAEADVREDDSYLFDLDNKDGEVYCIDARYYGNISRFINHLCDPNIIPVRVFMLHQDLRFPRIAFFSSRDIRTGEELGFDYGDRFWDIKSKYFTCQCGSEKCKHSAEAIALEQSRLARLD
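Using a bead-based AlphaScreen, monomethylated H3K9 product from 2 h room-temperature reactions (G9a 20 nM, peptide 500 nM, SAM 20 uM) was detected with 0.5 ug/mL rabbit anti-H3K9me1 antibody.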
Sfp inh: qHTS Assay for Inhibitors of Bacillus subtilis Sfp phosphopantetheinyl transferase (PPTase) | 4'-phosphopantetheinyl transferase ffp (Bacillus subtilis), Q9F4F7 | Biochemical Sfp PPTase activity, qHTS | Potency, µM, inactives show largest response in the series, negative = inhibition, usual class: inhibitors | hit rate 3.5% among 310,000;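 also: the enzyme is Sfp with the accession as filed and its product quenches rhodamine fluorescence; potency is read from the fitted curve at half-maximal effect; 0% = enzyme reaction without inhibitor and -100% = no enzyme wells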
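Sfp 15 nM + cpd, 15 min RT; start w/ rhodamine-CoA 5 uM, BHQ-2-YbbR 12.5 uM (final); 50 mM Hepes pH 7.6, 10 mM MgCl2, 0.01% NP-40, 0.01% BSA; read 525/598 nm at 0 and 30 min.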
Active calls of the source: *; [ ] = another dose, or the depositor's remark. Hits are enriched below; roughly 10% of the tested compounds scored in any of these assays. Unless noted, calls follow the shape of the dose curve; as a rule, active = well fitted curve in the direction sought with a large enough effect; inconclusive = small, poorly fitted or top-dose-only effect, or another doubt; inactive = no such curve, though single readings can be large; an effect the other way counts as inactive or inconclusive. Unless noted, % is scaled to controls: 0 for no effect and ±100 for the full control effect.

For Cc1ccc(C)c(S(=O)(=O)Nc2ccc(O)c(C(=O)O)c2)c1 the results were PLK1 PBD block 29.9µM*, Mm-Cpn inhibitor 0.6%, CCT modulator 0.7, VDR inhibitor inconclusive, G9a inh inconclusive and Sfp inh 13.2%.
Screening COc1ccc(C)cc1-n1nnc(-c2nc(-c3ccccc3Cl)no2)c1N returned VDR inhibitor 1.2% and G9a inh -11.1%[59 µM].
For CCOc1ccc(-n2c(=O)c3sc4ccccc4c3n(Cc3cccc(C)c3)c2=O)cc1 the results were VDR inhibitor 1.7% and G9a inh 42.1%[59 µM].
Screening O=C(NCCc1ccccc1)NC1CCCCC1 returned PLK1 PBD block 3.7%, Mm-Cpn inhibitor 1.7%, CCT modulator -0.3, VDR inhibitor -3.4%, G9a inh 4.8%[12.7 µM] and Sfp inh 13.1%.
For CCOC(=O)c1ccc(NC(=O)CCc2nc(-c3ccc(Cl)cc3)no2)cc1 the results were PLK1 PBD block 1.4%, Mm-Cpn inhibitor 0.7%, CCT modulator -0.5, VDR inhibitor -0.4%, G9a inh -31.0% and Sfp inh 89.1µM*.
`COc1cc(NC(=O)Cc2noc3ccccc23)cc(OC)c1OC` gave VDR inhibitor 12.4% and G9a inh -31.9%[59 µM].
Screening O=C(c1ccc([N+](=O)[O-])o1)N1CCN(Cc2ccccc2)CC1 returned PLK1 PBD block -2.0%, Mm-Cpn inhibitor -2.1%, CCT modulator 1.8, VDR inhibitor -11.8% and Sfp inh 1.3%.
`Cc1ccc(NNC(=S)Nc2ccc(C(C)C)cc2)c(C)c1` gave PLK1 PBD block 16.8µM*, Mm-Cpn inhibitor -0.5%, CCT modulator -2.2, VDR inhibitor -17.2%, G9a inh 11.2µM* and Sfp inh -8.7%.
For CCOc1ccc(/C(CCC(=O)O)=N/NC(=S)NC(C)C)cc1 the results were PLK1 PBD block inconclusive, Mm-Cpn inhibitor inconclusive, CCT modulator -0.8, VDR inhibitor -6.2%, G9a inh 22.4µM* and Sfp inh 35.5µM*.
O=C(CCSc1ccccc1)Nc1ncccn1 was read as PLK1 PBD block -9.0%, Mm-Cpn inhibitor 0.3%, CCT modulator -1.8, VDR inhibitor -3.6%, G9a inh -8.0%[59 µM] and Sfp inh 2.5%.
`Fc1ccccc1Cc1noc(CN2CCC(OCc3cccnc3)CC2)n1` gave PLK1 PBD block -8.6%, Mm-Cpn inhibitor 1.4%, CCT modulator 1.6, VDR inhibitor -0.7% and Sfp inh 35.5µM*.
`C=CCNC(=O)CC1C(=O)NCCN1Cc1ccc(-c2ccccc2)cc1` (configuration not stated) gave PLK1 PBD block -21.4%, Mm-Cpn inhibitor -2.0%, CCT modulator 2.0, VDR inhibitor -1.9%, G9a inh 56.2µM* and Sfp inh 6.7%.
`COc1cc(/C=C(\C#N)c2nc(-c3cc4ccccc4oc3=O)cs2)ccc1O` gave PLK1 PBD block 4.1%, Mm-Cpn inhibitor -1.9%, CCT modulator -2.7, VDR inhibitor -19.1%, G9a inh inconclusive and Sfp inh 8.1%.
Screening Cc1nc2sc(C(c3cccs3)N3CCN(c4ccccc4)CC3)c(O)n2n1 (configuration not stated) returned PLK1 PBD block -0.7%, Mm-Cpn inhibitor -2.3%, CCT modulator -1.4, VDR inhibitor -19.7%, G9a inh inconclusive and Sfp inh 18.8%.
Cc1ccc(-c2noc(C(C)NS(=O)(=O)c3ccc(C)cc3)n2)cc1 (configuration not stated) was read as VDR inhibitor 7.9% and G9a inh 7.2%[59 µM].
`Cc1cccc(C(=O)Nc2ccc(C(=O)OCc3cc(=O)n4nc(CC(C)C)sc4n3)cc2)c1` gave VDR inhibitor 6.4% and G9a inh -1.4%[59 µM].
For Cc1cc(-c2ccc(C)c(S(=O)(=O)NCC3CCN(Cc4cccc(F)c4)CC3)c2)on1 the results were PLK1 PBD block 2.2%, Mm-Cpn inhibitor 1.9%, CCT modulator -2.8, VDR inhibitor 2.7%, G9a inh 1.4%[59 µM] and Sfp inh 7.9%.
For CCOC(=O)C1CCCN(Cc2ccccc2C)C1 (configuration not stated) the results were PLK1 PBD block -8.4%, Mm-Cpn inhibitor 0.0%, CCT modulator 0.4, VDR inhibitor -5.4%, G9a inh 2.51µM* and Sfp inh 3.2%.
CCNC(=O)CSc1nnc(-c2cccc(S(=O)(=O)N(CC)CC)c2)n1CCc1ccccc1 was read as PLK1 PBD block 21.2µM*, Mm-Cpn inhibitor -14.3%, CCT modulator -3.8, VDR inhibitor inconclusive, G9a inh 14.0% and Sfp inh 7.8%.
For c1ccc(-c2nc(-c3ccco3)n3ccccc23)cc1 the results were PLK1 PBD block -23.1%, Mm-Cpn inhibitor -4.4%, CCT modulator 1.0, VDR inhibitor -15.3%, G9a inh inconclusive and Sfp inh 7.08µM*.
`COc1ccc(Cn2c(C(=O)O)c(CNCc3ccc(C)o3)c3ccc(OC)cc32)cc1` gave VDR inhibitor 1.6% and G9a inh -15.0%[59 µM].
Screening CC(C)Oc1ccc(C(=O)Nc2ccccc2N2CCCC2)cc1 returned PLK1 PBD block 26.7µM*, Mm-Cpn inhibitor -1.4%, CCT modulator -1.1, VDR inhibitor -7.7%, G9a inh 44.7µM* and Sfp inh 3.2%.
`O=C(O)CSc1nc(-c2ccccc2)c(-c2ccccc2)[nH]1` gave PLK1 PBD block -8.2%, Mm-Cpn inhibitor -1.5%, CCT modulator 0.6, VDR inhibitor -7.0%, G9a inh 50.1µM* and Sfp inh inconclusive.
`N#CCCn1c(=S)[nH]c2ccccc21` gave PLK1 PBD block inconclusive, Mm-Cpn inhibitor 2.8%, CCT modulator -2.8, VDR inhibitor 3.1%, G9a inh 7.08µM* and Sfp inh -27.3%.
`C=CCN(C(=O)CSc1nc2c(sc3ccccc32)c(=O)n1CCN(CC)CC)c1ccccc1` gave PLK1 PBD block -8.9%, Mm-Cpn inhibitor -1.0%, CCT modulator 1.6, VDR inhibitor inconclusive, G9a inh 44.7µM* and Sfp inh 50.1µM*.
COc1ccc(NC(=O)CCc2nc3c(C)nn(-c4ccc(C)cc4)c3n(C)c2=O)c(OC)c1 was read as VDR inhibitor 13.5% and G9a inh -8.0%[12.7 µM].

Compound activity deposited in PubChem by National Center for Advancing Translational Sciences (NCATS).
